# Reference: the supplement of paper PMC10849652
# The full data set covers some 7,900 targets. This sample favours those with a hit. About 0.6% of all pairs of compound and target were hits. Values without a mark were called inactive.
# Experiments:
# Assay in all cases: log2 fold change, soluble protein after heating vs DMSO (PISA); higher = thermal stabilisation; K562 cells, 10 uM, 30 min; active = over 0.2 and 3.5 SD of the protein, either way, in both replicates (recomputed)
# erlotinib = compound: C#Cc1cccc(Nc2ncnc3cc(OCCOC)c(OCCOC)cc23)c1 [erlotinib]
# In short: (§1)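 K562 cells (2×10^6 cells/mL) were treated with 10 μM compound for 30 min, and aliquots were heated for 3 min over 48°C-58°C. Pooled aliquots were extracted in PBS with 0.5% NP-40 at 4°C, and the supernatant after 21,000xg for 90 min was measured by TMTpro 16plex LC-MS/MS with channel sums equalised. Reported thermal stability, relative to control samples and from duplicates, is a log2 fold change.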
# [1] = compound: C/C(=N\NC(=O)C1=CC(=CC=C1)S(=O)(=O)N2CCOCC2)/C3=C(C=CC(=C3)Cl)O
# In short: as §1
# [2] = compound: C1=CC(=C(C=C1Cl)C2=NC3=NC=CN=C3C(=N2)NC4=CC=NC=C4)F
# In short: as §1
# [3] = compound: C1=CC(=CC=C1C2=NC3=C(N2)C=C(C=C3)C(=O)N)OC4=CC=C(C=C4)Cl
# In short: as §1
# [4] = compound: C1=CC2=C(C=CC(=C2)/C=C\3/C(=O)NC(=NCC4=CC=CS4)S3)N=C1
# In short: as §1
# [5] = compound: C1=CC2=NC=CN=C2C=C1/C=C/3\C(=O)NC(=O)S3
# In short: as §1
# [6] = compound: C1=CC=C(C=C1)C2=NC(=C(N2)C3=CC=NC=C3)C4=CC(=C(C=C4)Cl)O
# In short: as §1
# [7] = compound: C1=CC=C2C(=C1)C3=NNC4=CC=CC(=C43)C2=O
# In short: as §1
# [8] = compound: C1CCN(C1)C(=O)NC2=CC=CC(=C2)NC3=NC=C(C(=N3)NCCC4=CN=CN4)Br
# In short: as §1
# [9] = compound: C1CN(CCC1(CC2=CC=C(C=C2)Cl)N)C3=NC=NC4=C3C=CN4
# In short: as §1
# IRAK-1-4 Inhibitor I = compound: C1COCCN1CCN2C3=CC=CC=C3N=C2NC(=O)C4=CC(=CC=C4)[N+](=O)[O-] [IRAK-1-4 Inhibitor I]
# In short: as §1
# ibrutinib = compound: C=CC(=O)N1CCC[C@@H](n2nc(-c3ccc(Oc4ccccc4)cc3)c3c(N)ncnc32)C1 [ibrutinib]
# In short: as §1
# [10] = compound: CC(=O)c1cnc2ccc(-c3cc(Cl)c(O)c(Cl)c3)nc2c1N[C@H]1CC[C@H](CN(C)C)CC1
# In short: as §1
# ralimetinib = compound: CC(C)(C)Cn1c(N)nc2ccc(-c3[nH]c(C(C)(C)C)nc3-c3ccc(F)cc3)nc21 [ralimetinib]
# In short: as §1
# [11] = compound: CC(C)(O)CC(=O)NCCn1ccc2ncnc(Nc3ccc(Oc4cccc(C(F)(F)F)c4)c(Cl)c3)c21
# In short: as §1
# [12] = compound: CC(C)C1=C2N=C(C=C(N2N=C1)NCC3=CC=CC=C3)NCCCCCCN
# In short: as §1
# [13] = compound: CC(C)C[C@@H](C=O)NC(=O)[C@H](CC(C)C)NC(=O)[C@H](CC(C)C)NC(=O)OCc1ccccc1
# In short: as §1
# pinometostat = compound: CC(C)N(C[C@H]1O[C@@H](n2cnc3c(N)ncnc32)[C@H](O)[C@@H]1O)[C@H]1C[C@@H](CCc2nc3cc(C(C)(C)C)ccc3[nH]2)C1 [pinometostat]
# In short: as §1
# [14] = compound: CC1=C(C(CC(=O)N1)C2=CC=C(C=C2)C(F)(F)F)C(=O)NC3=C(C=C4C(=C3)C=NN4)F
# In short: as §1
# [15] = compound: CC1=C(C2=C(C=C1)C(=O)C3=CC=CC=C3N2CCCN)C
# In short: as §1
# Sequence of UniProt Q8WU79 (Q8WU79 whole entry, looked up): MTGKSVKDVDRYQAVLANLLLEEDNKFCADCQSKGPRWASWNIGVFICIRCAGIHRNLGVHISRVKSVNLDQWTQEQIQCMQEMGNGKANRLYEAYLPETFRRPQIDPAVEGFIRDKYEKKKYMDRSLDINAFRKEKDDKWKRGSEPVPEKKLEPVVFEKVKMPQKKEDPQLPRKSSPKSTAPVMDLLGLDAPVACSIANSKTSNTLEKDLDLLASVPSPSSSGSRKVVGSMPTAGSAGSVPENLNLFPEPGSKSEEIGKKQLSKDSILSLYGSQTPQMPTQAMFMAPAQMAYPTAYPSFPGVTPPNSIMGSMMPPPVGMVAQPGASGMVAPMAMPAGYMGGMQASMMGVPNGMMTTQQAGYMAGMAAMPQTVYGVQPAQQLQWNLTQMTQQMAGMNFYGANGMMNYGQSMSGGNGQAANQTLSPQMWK
# Sequence of UniProt Q6XR72 (Q6XR72 whole entry, looked up): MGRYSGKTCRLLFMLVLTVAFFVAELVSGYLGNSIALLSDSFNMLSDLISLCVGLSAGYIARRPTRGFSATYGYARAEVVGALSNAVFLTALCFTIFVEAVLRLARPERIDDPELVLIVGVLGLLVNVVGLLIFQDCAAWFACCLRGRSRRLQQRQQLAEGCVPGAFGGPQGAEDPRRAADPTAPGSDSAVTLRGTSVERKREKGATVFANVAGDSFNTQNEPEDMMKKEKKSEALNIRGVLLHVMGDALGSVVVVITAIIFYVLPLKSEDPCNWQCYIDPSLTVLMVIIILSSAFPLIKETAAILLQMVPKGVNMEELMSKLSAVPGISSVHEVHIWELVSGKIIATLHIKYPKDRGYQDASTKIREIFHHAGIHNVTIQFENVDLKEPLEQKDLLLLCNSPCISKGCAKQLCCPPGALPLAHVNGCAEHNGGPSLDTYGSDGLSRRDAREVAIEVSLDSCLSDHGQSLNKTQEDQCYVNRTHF
# Sequence of UniProt Q96Q15 (Q96Q15 whole entry, looked up): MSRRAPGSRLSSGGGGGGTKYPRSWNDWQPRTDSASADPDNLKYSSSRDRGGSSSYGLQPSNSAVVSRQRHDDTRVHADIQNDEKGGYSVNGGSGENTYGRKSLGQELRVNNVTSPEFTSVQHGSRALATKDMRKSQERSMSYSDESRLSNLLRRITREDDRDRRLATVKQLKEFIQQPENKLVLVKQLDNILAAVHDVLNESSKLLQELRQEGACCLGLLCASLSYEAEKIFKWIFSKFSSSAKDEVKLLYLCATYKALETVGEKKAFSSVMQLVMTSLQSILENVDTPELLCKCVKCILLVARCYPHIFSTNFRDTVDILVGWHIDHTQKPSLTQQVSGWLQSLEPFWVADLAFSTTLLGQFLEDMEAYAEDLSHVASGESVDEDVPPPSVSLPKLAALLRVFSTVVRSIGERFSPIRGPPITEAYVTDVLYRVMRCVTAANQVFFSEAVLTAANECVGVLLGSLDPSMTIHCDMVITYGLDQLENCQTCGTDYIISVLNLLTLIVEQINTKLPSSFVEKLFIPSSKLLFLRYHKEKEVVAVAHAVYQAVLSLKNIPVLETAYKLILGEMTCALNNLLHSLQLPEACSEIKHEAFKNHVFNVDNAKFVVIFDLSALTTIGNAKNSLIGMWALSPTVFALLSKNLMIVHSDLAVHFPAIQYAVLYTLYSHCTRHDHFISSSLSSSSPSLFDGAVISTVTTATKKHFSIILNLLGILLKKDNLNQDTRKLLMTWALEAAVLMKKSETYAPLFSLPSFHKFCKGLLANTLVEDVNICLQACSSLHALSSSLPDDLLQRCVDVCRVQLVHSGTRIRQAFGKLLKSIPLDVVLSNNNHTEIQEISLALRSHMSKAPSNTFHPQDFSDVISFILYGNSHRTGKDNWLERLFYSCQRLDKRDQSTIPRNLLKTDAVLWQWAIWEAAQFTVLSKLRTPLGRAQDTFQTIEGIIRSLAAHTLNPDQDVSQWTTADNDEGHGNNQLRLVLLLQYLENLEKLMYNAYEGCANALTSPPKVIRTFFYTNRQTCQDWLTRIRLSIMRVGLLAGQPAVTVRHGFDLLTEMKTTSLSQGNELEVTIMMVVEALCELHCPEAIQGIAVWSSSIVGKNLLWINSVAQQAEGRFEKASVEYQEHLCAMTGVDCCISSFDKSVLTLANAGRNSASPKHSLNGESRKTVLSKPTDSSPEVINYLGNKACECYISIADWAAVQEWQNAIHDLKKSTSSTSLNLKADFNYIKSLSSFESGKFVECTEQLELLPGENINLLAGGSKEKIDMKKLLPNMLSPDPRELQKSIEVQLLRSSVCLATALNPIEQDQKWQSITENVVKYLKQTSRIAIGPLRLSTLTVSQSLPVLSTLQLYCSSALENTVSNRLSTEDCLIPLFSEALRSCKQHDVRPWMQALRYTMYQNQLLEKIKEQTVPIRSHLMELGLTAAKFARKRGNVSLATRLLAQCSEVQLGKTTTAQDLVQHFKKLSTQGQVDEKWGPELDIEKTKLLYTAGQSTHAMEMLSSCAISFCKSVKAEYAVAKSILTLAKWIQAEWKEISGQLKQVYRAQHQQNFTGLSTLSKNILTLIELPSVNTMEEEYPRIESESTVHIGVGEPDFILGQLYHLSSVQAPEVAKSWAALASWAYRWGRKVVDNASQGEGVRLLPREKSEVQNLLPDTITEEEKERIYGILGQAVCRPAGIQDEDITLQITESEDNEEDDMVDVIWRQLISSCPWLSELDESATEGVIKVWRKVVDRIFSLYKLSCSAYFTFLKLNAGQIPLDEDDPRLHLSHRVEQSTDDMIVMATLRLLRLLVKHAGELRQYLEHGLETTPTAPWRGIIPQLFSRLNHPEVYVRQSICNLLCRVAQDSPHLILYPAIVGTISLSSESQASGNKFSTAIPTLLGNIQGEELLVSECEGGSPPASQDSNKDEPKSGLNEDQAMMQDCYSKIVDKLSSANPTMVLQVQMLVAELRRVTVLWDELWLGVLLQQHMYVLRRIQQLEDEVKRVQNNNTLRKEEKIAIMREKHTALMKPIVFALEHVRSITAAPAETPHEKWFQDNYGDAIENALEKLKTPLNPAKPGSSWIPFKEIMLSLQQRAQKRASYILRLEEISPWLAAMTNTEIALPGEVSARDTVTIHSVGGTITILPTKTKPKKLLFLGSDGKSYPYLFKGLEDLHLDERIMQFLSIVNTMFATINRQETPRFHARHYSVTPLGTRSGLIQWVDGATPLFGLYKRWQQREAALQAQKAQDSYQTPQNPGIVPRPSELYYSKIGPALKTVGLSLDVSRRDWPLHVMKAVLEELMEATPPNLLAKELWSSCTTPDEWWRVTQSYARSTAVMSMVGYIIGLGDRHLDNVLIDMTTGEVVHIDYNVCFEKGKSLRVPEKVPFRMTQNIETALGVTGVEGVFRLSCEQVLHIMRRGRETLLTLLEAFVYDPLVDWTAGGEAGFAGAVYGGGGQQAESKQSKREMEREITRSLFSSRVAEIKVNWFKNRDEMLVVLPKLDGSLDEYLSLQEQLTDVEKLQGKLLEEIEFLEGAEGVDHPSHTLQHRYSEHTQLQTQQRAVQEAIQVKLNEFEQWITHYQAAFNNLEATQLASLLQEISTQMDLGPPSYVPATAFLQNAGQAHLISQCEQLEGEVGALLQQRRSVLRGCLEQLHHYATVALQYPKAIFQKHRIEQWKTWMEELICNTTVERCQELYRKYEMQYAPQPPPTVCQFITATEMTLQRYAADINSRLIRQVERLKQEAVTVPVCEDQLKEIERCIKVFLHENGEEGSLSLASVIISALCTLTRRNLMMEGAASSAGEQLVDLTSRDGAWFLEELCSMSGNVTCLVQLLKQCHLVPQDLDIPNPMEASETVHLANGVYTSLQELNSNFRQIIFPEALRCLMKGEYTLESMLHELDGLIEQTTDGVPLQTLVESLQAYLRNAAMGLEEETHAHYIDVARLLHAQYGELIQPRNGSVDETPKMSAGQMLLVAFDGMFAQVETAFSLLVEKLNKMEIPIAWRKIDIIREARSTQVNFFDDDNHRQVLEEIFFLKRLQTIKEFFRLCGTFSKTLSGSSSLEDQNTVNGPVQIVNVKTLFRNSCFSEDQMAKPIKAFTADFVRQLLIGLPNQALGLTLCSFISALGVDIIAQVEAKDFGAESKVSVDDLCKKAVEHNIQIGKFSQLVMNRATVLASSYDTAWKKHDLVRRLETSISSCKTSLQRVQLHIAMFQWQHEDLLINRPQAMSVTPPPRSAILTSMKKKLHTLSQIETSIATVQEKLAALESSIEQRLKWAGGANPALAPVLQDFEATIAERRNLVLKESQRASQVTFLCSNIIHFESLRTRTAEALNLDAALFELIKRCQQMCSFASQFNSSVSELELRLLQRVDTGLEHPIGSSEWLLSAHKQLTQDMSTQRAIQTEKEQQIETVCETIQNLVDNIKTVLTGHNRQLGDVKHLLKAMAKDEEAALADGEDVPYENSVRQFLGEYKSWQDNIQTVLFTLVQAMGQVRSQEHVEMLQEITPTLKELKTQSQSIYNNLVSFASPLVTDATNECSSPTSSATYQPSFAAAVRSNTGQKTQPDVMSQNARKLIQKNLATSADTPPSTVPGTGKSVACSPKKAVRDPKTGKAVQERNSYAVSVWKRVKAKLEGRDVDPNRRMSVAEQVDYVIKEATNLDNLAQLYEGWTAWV
# Sequence of UniProt Q13501 (Q13501 whole entry, looked up): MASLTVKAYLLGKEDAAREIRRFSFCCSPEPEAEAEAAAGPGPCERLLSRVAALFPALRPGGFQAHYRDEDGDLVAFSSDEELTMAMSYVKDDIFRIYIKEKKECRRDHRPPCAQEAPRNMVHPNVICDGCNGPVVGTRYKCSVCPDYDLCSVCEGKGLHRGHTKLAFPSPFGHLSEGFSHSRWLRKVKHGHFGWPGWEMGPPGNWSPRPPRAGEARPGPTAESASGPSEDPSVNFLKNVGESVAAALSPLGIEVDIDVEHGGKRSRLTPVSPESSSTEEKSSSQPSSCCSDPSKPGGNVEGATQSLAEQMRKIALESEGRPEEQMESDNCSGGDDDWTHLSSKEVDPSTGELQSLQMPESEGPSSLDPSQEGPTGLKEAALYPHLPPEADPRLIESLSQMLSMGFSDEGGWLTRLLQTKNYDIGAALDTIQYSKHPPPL
Target,log2 fold change (erlotinib),log2 fold change [1],log2 fold change [2],log2 fold change [3],log2 fold change [4],log2 fold change [5],log2 fold change [6],log2 fold change [7],log2 fold change [8],log2 fold change [9],log2 fold change (IRAK-1-4 Inhibitor I),log2 fold change (ibrutinib),log2 fold change [10],log2 fold change (ralimetinib),log2 fold change [11],log2 fold change [12],log2 fold change [13],log2 fold change (pinometostat),log2 fold change [14],log2 fold change [15]
SLC7A6OS (UniProt Q96CW6),-0.015,0.018,0.035,-0.039,0.007,0.042,0.045,-0.025,-0.015,0.022,0.018,-0.027,0.046,0.134,-0.032,0.045,-0.019,0.273 (active),0.014,-0.199
STAT3 (UniProt P40763),-0.023,0.147,0.026,0.007,0.031,0.031,0.011,-0.001,-0.01,-0.036,-0.038,-0.044,0.009,-0.001,-0.08,-0.261 (active),0.024,0,-0.05,-0.057
SLC30A10 (UniProt Q6XR72),0.033,0.068,-0.06,0.001,0.077,0.008,0.025,-0.003,-0.054,0.115,0.05,-0.08,-0.019,-0.014,-0.079,0.035,-0.054,-0.032,0.035,0.12
TMBIM6 isoform 2 (UniProt P55061),-0.019,0.029,0.051,-0.062,0.067,0.076,0.019,-0.07,0.026,-0.01,0.023,0.001,0.004,-0.208,-0.437 (active),-0.521 (active),0.135,0.017,0.003,-0.075
SLC29A3 (UniProt Q9BZD2),0.155,0.024,0.028,0.043,0.042,0.098,0.064,0,0.074,0.052,0.01,0.064,0.04,-0.025,0.088,-0.283,0.011,0.02,-0.046,-0.148
SRSF7 (UniProt Q16629),0.083,-0.043,-0.292,0.063,-0.154,-0.032,-0.135,-0.037,0.084,-0.063,-0.112,0.128,-0.288,0.098,0.24,0.032,0.084,0.128,0.053,-0.266
TCERG1 (UniProt O14776),0.072,0.154,0.152,-0.017,0.067,-0.022,0.015,0.027,-0.104,-0.029,-0.062,-0.073,-0.065,-0.035,-0.172,-0.086,-0.041,-0.039,-0.016,0.062
SP3 (UniProt Q02447),0.034,-0.028,0,0.059,0.003,-0.051,-0.053,-0.066,-0.065,-0.1,-0.129,0.003,-0.007,0,0.022,-0.006,0.054,0.026,0.114,0.607 (active)
STOM (UniProt P27105),-0.027,-0.087,-0.011,0.1,0.054,0.04,-0.188,-0.038,0.004,-0.079,-0.039,0.019,-0.018,-0.054,0.004,-0.064,0.14,0.028,0.014,0.039
SQSTM1 (UniProt Q13501),-0.058,-0.008,0.101,0.037,-0.017,0.108,-0.004,0.02,-0.135,-0.045,-0.006,0.012,-0.298 (active),-0.026,0.058,-0.118,0.039,0.048,0.077,-0.079
TARBP1 (UniProt Q13395),0.015,0.062,0.023,0.027,-0.091,0.065,-0.022,0.012,-0.085,0.019,0.062,-0.007,-0.01,0.003,-0.074,-0.066,0.009,0.041,0.04,0.184
SMAP2 (UniProt Q8WU79),-0.044,0.13,-0.005,-0.032,-0.029,0.019,-0.015,0.017,-0.086,0.038,0.04,-0.027,0.039,0.048,-0.039,0.02,0.137,0.015,-0.025,0.004
SMG1 (UniProt Q96Q15),0.012,0.101,0.066,-0.012,-0.029,0,-0.088,0.049,-0.054,0.066,-0.088,0.021,-0.002,0.012,0.002,0.007,-0.014,-0.06,0.045,0.054
TM9SF4 (UniProt Q92544),-0.015,0.011,-0.006,0.052,-0.054,-0.002,0.008,0.038,-0.012,0.066,-0.006,0.008,-0.016,0.031,-0.006,-0.033,0.029,0.016,-0.015,0.077
TECR (UniProt Q9NZ01),-0.02,0.042,0.036,-0.059,0.018,0.024,0.067,-0.059,0.072,0.045,0.04,-0.059,0,-0.061,-0.107,-0.458 (active),0.009,0.024,0.012,0.036
SP1 (UniProt P08047),-0.055,-0.03,-0.046,0.043,0.006,0.01,0.001,-0.031,0.047,-0.019,0.013,0.024,0.029,-0.049,-0.031,-0.05,0.064,0.04,0.043,-0.312 (active)
